The whole screen tested about 65,000 compounds, of which about 2,100 (3.2%) showed an effect of 50% or more. The median lay at about -52%. The list comes from a sample in which strong results are over-represented; it also holds similar structures and randomly drawn compounds.
Tested on: Plasmodium falciparum
Assay: Screen against P. falciparum Asexual Blood Stage (ABS), at 5uM
Format: functional, Dd2
Details: tested at 5 uM

Row | SMILES | INHIBITION
1 | Cc1ncc2c(n1)CCCC2NC(=O)c1cnn(Cc2ccccc2)c1 (stereo unspecified) | -115%
2 | CCn1ccnc1CN1CCCN(C(=O)Cc2ccccc2C)CC1 | -41.3%
3 | c1ccc(NC[C@@H]2CCC[C@@H]3CN(Cc4cc[nH]n4)C[C@@H]32)nc1 | -29.8%
4 | CNS(=O)(=O)CC(=O)NC(C)Cc1ccc(Br)cc1 (stereo unspecified) | -89.6%
5 | Cc1nnsc1CN1C[C@@H]2CC[C@H]1CN(Cc1ccccn1)C2 | -2.06%
6 | Cn1cc(CN2CC[C@H]3[C@H]2CC(=O)N3Cc2ccncc2)cn1 | -2.65%
7 | c1ccc(NC[C@@H]2CCC[C@@H]3CN(Cc4nccs4)C[C@@H]32)nc1 | 57.1%
8 | CC(O)CN1CCC(CN(C)Cc2cc(F)cc3cccnc23)CC1 (stereo unspecified) | 87.2%
9 | Fc1cccc(N2CCCC3(C2)CN(c2ncccn2)CCO3)c1 (stereo unspecified) | 70.6%
10 | COc1cc(C2SCC(=O)Nc3n[nH]cc32)cc(OC)c1O (stereo unspecified) | -36%
11 | Cc1cc(C)c2c(NCCC34CCCN3CCC4)ncnc2n1 | -48.6%
12 | c1cc(CN2CC[C@H]3C[C@H](c4nc(C5CC5)cs4)O[C@@H]3C2)ccn1 | -49.9%
13 | FC1(F)CCNCC12CCN(c1cccnc1)C2 (stereo unspecified) | 66.6%
14 | Cc1cc(CC(=O)N2CCN(C)[C@@H]3CS(=O)(=O)C[C@@H]32)ccc1F | -54.5%
15 | Fc1ccc(CNC2CCN(CCc3ccncc3)CC2)cc1F | 89.8%
16 | Cc1cnn(CC2CCCN2Cc2cn3ccsc3n2)c1 (stereo unspecified) | 81.3%
17 | CC(C)COC(=O)N1CCC2(CCNC2)C1 (stereo unspecified) | -93.7%
18 | Cc1ccc(O[C@@H]2C[C@H]3CN(c4ncc(F)cn4)CCN3C2)cc1 | -98.8%
19 | CN1CCN(Cc2ccncc2)Cc2cccnc21 | -190%
20 | CCn1cc(CN2CCCC(COc3ccc(F)cc3)C2)cn1 (stereo unspecified) | 75.5%
21 | CN1CCN(S(=O)(=O)c2cccc(F)c2)Cc2cccnc21 | -37.8%
22 | CC(C)NC(=O)C1(Cc2ccccc2-c2ccccc2)CCCNC1 (stereo unspecified) | 76.7%

Row | SMILES | INHIBITION
23 | Cc1noc(C)c1CN1C[C@@H]2C[C@@H](C)O[C@@H]2C1 | -75.1%
24 | CC(=O)N1CCOCC2(CCCNC2)C1 (stereo unspecified) | -96.3%
25 | c1cc(CN2CCO[C@@H]3CNC[C@@H]32)co1 | -38.2%
26 | O=C(N[C@H]1CN(Cc2cccs2)[C@@H]2CCCO[C@H]12)c1cccnc1 | -57.9%
27 | CN(c1ncccc1C#N)C1CCN(Cc2ccncc2)CC1 | -82.3%
28 | C[C@@H]1C[C@@H]2CCN(Cc3nccs3)C[C@H]2O1 | -26.9%
29 | Cc1ccc(N2C[C@H]3CCN(Cc4ccncc4)C[C@H]3C2)nn1 | -4.71%
30 | Cc1oncc1C(=O)N[C@@H]1CN(C2CCC2)C[C@@H]2CCCO[C@@H]21 | -114%
31 | Clc1ccc(-c2ccc(C3CNCCO3)nc2)cc1 (stereo unspecified) | 85.9%
32 | CNc1nc(C)cc(NC2CCCN(C3Cc4ccccc4C3)C2)n1 (stereo unspecified) | 89.5%
33 | CC(=O)N1CCC2(CC1)NC(=O)[C@H]1CN(Cc3cccnc3)C[C@H]12 | -6.03%
34 | Clc1cccc(CNC2CCN(CCc3ccncc3)CC2)c1 | 92.3%
35 | Cc1nc(C2CCN(C)CC2)cc(N2CCOc3ccc(Cl)cc3C2)n1 | 70.7%
36 | CN(C)c1ncc2c(c1C(=O)O)CCN(Cc1ccco1)C2 | -111%
37 | Cc1nc2c(c(NC3CCN(Cc4ccccc4)CC3)n1)CCNCC2 | 78.7%
38 | CN[C@@H]1CCC[C@@H](Oc2ccccc2Oc2ccc(C)cc2)[C@@H]1O | 90.3%
39 | CN1CC[C@H]2[C@H](C[C@@H](CN3CCCC3)N2c2nccs2)C1 | 73.7%
40 | c1ccc(CN2CCCC3(CCN(Cc4cccs4)C3)C2)nc1 (stereo unspecified) | 73.8%
41 | c1ccc(NC[C@@H]2CCC[C@@H]3CN(Cc4csnn4)C[C@@H]32)nc1 | 62%
42 | Cc1cc(NC2CC3(CCN(Cc4cscn4)C3)C2)ncn1 (stereo unspecified) | 19.4%
43 | Cc1ccc(OCc2occc2C(=O)N2CCCCC(N)C2)cc1 (stereo unspecified) | 77.5%
44 | CN(Cc1ccccc1)c1ncccc1CNC1CCC1 | 71.1%

Row | SMILES | INHIBITION
45 | O=C(CN1C[C@@H]2CC[C@H]1CN(Cc1ccccn1)C2)Nc1ccccc1 | 83.6%
46 | CC(C)CN1C(=O)C2(CCCC2)NC1c1cn(C)c(=O)n(C)c1=O (stereo unspecified) | -15.3%
47 | Cc1cc(CN2CC[C@H]3C[C@@H](c4nccs4)O[C@@H]3C2)no1 | -79.5%
48 | Cc1cccc(CNC2CCN(CCc3ccncc3)CC2)c1C | 76.3%
49 | Cc1cc(C(=O)NCC(=O)N2CCOCC2)nn1C(C)(C)C | -113%
50 | C[C@H]1C[C@@H]2CCN(CC3CCOCC3)C[C@H]2O1 | -49.5%
51 | CNc1cc(C)nc(NC2CCCN(C3Cc4ccccc4C3)C2)n1 (stereo unspecified) | 92.8%
52 | CN(C)c1ncc2c(n1)C1(CCN(Cc3ccccc3)C1)COC2 (stereo unspecified) | 27.6%
53 | O=C(c1ccccc1)C1CCN(Cc2cc3c(cc2O)CCC3)CC1 | 90.1%
54 | O=C(NCc1cccnc1)[C@H]1CN2CCC1C[C@@H]2Cn1cc(CO)nn1 (stereo partly specified) | -46.1%
55 | Cc1oc(-c2ccco2)nc1CC(=O)N1CCN(CC(C)O)CC1 (stereo unspecified) | -65.7%
56 | Cc1cc(Cc2ccccc2)cc(C2CCCNC2)n1 (stereo unspecified) | 76.1%
57 | Cn1ccc(CN2CCOCC23CCNCC3)n1 | -75.7%
58 | Cc1nc(CC(=O)N2CCN(Cc3ccc(C#N)cc3)CC2)cs1 | -11.175%
59 | CCC(O)CN1CCN(C(=O)Cc2ccccc2Cl)CC1 (stereo unspecified) | -113%
60 | c1ccc(OC[C@]23COC[C@H]2CN(C2CCOCC2)C3)nc1 | 2.04%
61 | Clc1ccc(C2(CNC3=NCCN3)CCCCC2)cc1 | 90.2%
62 | CCCN(C)CC1CCN(c2ccc(Br)c(C)n2)C1 (stereo unspecified) | 73.7%
63 | COCCN1CCC2(COCc3c(C)nc(N(C)C)nc32)C1 (stereo unspecified) | -49.6%
64 | CN(C)CCN1CCC2[C@@H]1CCN2Cc1ccc2c(c1)OCO2 (stereo partly specified) | 72.5%
65 | Cc1ccc(N2C[C@@H]3OCCN(CC4CC4)[C@@H]3C2)nn1 | -167%
66 | Cc1noc(C)c1CN1C[C@H]2CN(Cc3cccc(F)c3)C[C@H]2C1 | 55.4%
